Reference: PubChem BioAssay AID588397 (National Center for Advancing Translational Sciences (NCATS), 2011)
Values joined by “and” are separate entries in the source; they are usually repeats but may differ in a detail not shown here. Equal values may be shown once. Hit rate of the full screen: of about 1,300 compounds, about 1,000 (77%) were called active. Inconclusive results (about 7%) are left out. So high a share suggests a set chosen from earlier hits. This is one part of the list. Unmarked numbers belong to inactive results. The call rests on the fitted dose curve; in most records, active means well fitted inhibition curve with a large enough effect; inconclusive means small, poorly fitted or top-dose-only effect; inactive means no such curve, though single readings can be large or run the other way.

Experiment: qHTS of small molecules that selectively kill Giardia lamblia: Hit Validation.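 Further: viability measured as ATP content by luminescence so killing lowers signal; trophozoites exposed to compounds for 48 h anaerobically at 37 °C; nearly all actives have a fitted effect of over 65% in size.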
Conditions: Giardia lamblia trophozoite viability, dose-response; series mostly up to 38.3 µM; activity change, negative = killing: at the top concentration
Outline: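 Giardia lamblia trophozoites (100 cells/well) were incubated with compounds for 48 h at 37 deg C under anaerobic conditions. Viability was read as ATP content by one-step luminescence after 15-30 min at room temperature.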
On the % scale 0 is the no-effect control and ±100 the full control effect; potency means the concentration at half of the fitted maximal effect.

SMILES | Potency | activity change, negative = killing [%]
CN(C)c1ccc(/C=C/c2ccc3ccccc3n2)cc1 | 0.46 µM (active) | 
O=C(CSc1nnc(NC(=O)c2c(F)cccc2F)s1)Nc1ccc(F)cc1 |  | -33.4
Cc1ccc(S(=O)(=O)N2[C@@H](c3ccc(F)cc3)C(C(=O)O)=CC[C@H]2c2ccc(Cl)cc2)cc1 |  | -46
COc1ccc(NS(=O)(=O)c2ccc(S(=O)(=O)N(C)C)cc2)cc1S(N)(=O)=O |  | 2.7
c1ccc(-c2cn3nc(-c4ccccc4)sc3n2)cc1 | 0.918 µM (active) | 
O=C(Nc1ncc([N+](=O)[O-])s1)c1cccs1 | 460 nM (active) and 729 nM (active) | 
Oc1cccc(-c2nnc(-c3cccc(O)c3)nn2)c1 | 1.16 µM (active) | 
COc1ccc(CNc2ccc([N+](=O)[O-])cn2)cc1 | 7.29 µM (active) | 
COc1cc(/C=C2\SC(=O)N(Cc3ccc(F)cc3)C2=O)cc([N+](=O)[O-])c1O | 1.83 µM (active) | 
O=C1S/C(=C\c2ccc(O)c([N+](=O)[O-])c2)C(=O)N1c1ccccc1Cl | 1.63 µM (active) | 
CC(=O)O[C@@H]1[C@@H](O)CN[C@@H]1Cc1ccccc1 | 0.579 µM (active) | 
O=[N+]([O-])c1ccc(CSc2nnc(-c3cnccn3)o2)cc1 | 2.31 µM (active) | 
Cn1nc(-c2cccnc2)nc2c(=O)n(C)c(=O)nc1-2 | 4.1 µM (active) | 
NC(=O)CCCn1c(C(=O)c2ccc(Cl)cc2)c2ccc([N+](=O)[O-])cc2[n+]1[O-] | 1.16 µM (active) | 
Cc1oc2cc([N+](=O)[O-])c(O)c([N+](=O)[O-])c2c1C(=O)c1ccc(Br)cc1 | 2.31 µM (active) | 
COc1cc(/C=C/c2ccc3cccc(OC)c3n2)c(O)c([N+](=O)[O-])c1 | 1.63 µM (active) | 
COc1ccc(CC(=O)NCC(=O)Nc2ccccc2Br)cc1 |  | -17.5
COc1cc(NC(=O)c2ccc([N+](=O)[O-])o2)ccc1NC(=O)c1ccco1 | 0.579 µM (active) | 
CCc1cccc(N=c2c([N+](=O)[O-])nn(-c3ccc(Cl)cc3)n2O)c1 | 1.45 µM (active) | 
O=[N+]([O-])C(/C=C(/Cl)[N+](=O)[O-])=C(N1CCCCC1)N1CCCCC1 | 1.16 µM (active) | 
CC(=O)O[C@]1(C(C)=O)CCC2C3CCC4=C/C(=N/OCC(=O)O)CC[C@]4(C)C3CC[C@@]21C (some centres not stated) |  | -25.6
CC(C)C(=O)N1CCN(c2ccccc2NC(=O)c2ccc([N+](=O)[O-])o2)CC1 | 1.16 µM (active) | 
O=[N+]([O-])c1ccc(CN2CCN(c3ccc(Cl)cc3)CC2)o1 | 0.729 µM (active) | 
c1ccc2nc3c(cc2c1)CCCC3 | 10.3 µM (active) | 

SMILES | Potency | activity change, negative = killing [%]
CCOc1cc(C=O)ccc1OCCn1c([N+](=O)[O-])cnc1C | 0.65 µM (active) | 
O=[N+]([O-])c1nn(-c2ccc3c(c2)OCCO3)n(O)c1=NCc1ccc(F)cc1 | 4.6 µM (active) | 
Cc1ccnc(NC(=S)NC(=O)c2cccs2)c1 | 6.5 µM (active) | 
O=C(Cc1ccc2c(c1)OCO2)NN=Cc1ccc([N+](=O)[O-])o1 | 0.918 µM (active) | 
O=C(N/N=C/c1ccc([N+](=O)[O-])o1)c1cc(-c2cccc(Br)c2)nc2ccccc12 | 1.16 µM (active) | 
O=C(Cc1ccc(-n2c(=O)c3sccc3n(CC(=O)Nc3ccccc3)c2=O)cc1)NCc1ccco1 |  | 15
C/C(=N\NC(=O)COc1ccc(C)cc1Br)c1cc([N+](=O)[O-])cs1 | 1.63 µM (active) | 
Cn1nc(-c2ccc(F)cc2)nc2c(=O)n(C)c(=O)nc1-2 | 0.103 µM (active) | 
COc1ccc(-c2nc3ccccc3n2OCC(=O)O)cc1 | 5.79 µM (active) | 
O=C1/C(=C/c2ccc(O)c([N+](=O)[O-])c2)SC(=S)N1Cc1ccccc1 | 1.45 µM (active) | 
O=[N+]([O-])c1cccc2nc3ccccc3c(NCCCn3ccnc3[N+](=O)[O-])c12 | 1.63 µM (active) | 
CCOC(=O)c1c(C)[nH]c2c1-c1ccccc1C(=O)C2=O | 4.1 µM (active) | 
O=C(Nc1nc(-c2cccs2)cs1)c1ccc([N+](=O)[O-])o1 | 0.65 µM (active) | 
CC(=O)OCCSc1c(-c2ccccc2)c2cc(Cl)ccc2[nH]c1=O |  | -2.52
O=c1cc[nH]c2ccc([N+](=O)[O-])cc12 | 4.1 µM (active) | 
Cc1ccc(NC(=O)Cn2cnc([N+](=O)[O-])c2)cc1C | 8.18 µM (active) | 
CCCC(=O)NC(=S)NNC(=O)c1ccc([N+](=O)[O-])cc1 | 0.41 µM (active) | 
CCCCC(=O)Nc1ncc([N+](=O)[O-])s1 | 0.23 µM (active) | 
Cc1c(Cl)cccc1NC(=O)CCCn1cnc([N+](=O)[O-])n1 | 4.1 µM (active) | 
Clc1ccccc1CSc1nc2ccncc2[nH]1 | 3.65 µM (active) | 
O=C(O)c1ccc(NC(=O)c2cc3ccccc3o2)cc1 | 6.5 µM (active) | 
O=C(Nc1cccc(NC(=O)c2ccc([N+](=O)[O-])o2)c1)c1ccco1 | 0.729 µM (active) | 
O=C(Nc1ccc(S(=O)(=O)N2CCCC2)cc1)c1ccc([N+](=O)[O-])o1 | 1.16 µM (active) | 
